According to PubChem BioAssay (EPA / NIEHS):
Inconclusive results are not listed. Activity calls are given as the source filed them. How the source made its calls: active means hit-call score of the fitted dose curve at least 0.9, where 1 is the maximum; inconclusive means response in the unintended direction; inactive means score below 0.9.

molecular target: human RAR-related Orphan Receptor gamma (RORg), RORC (gene 6097) (UniProt P51449); assay: ATG_RORg_TRANS: Attagene TRANS-FACTORIAL HepG2 Assay for human RAR-related Orphan Receptor gamma (RORg) (AID 2283011)
Sequence (P51449 whole entry, looked up, the tested form may be a part): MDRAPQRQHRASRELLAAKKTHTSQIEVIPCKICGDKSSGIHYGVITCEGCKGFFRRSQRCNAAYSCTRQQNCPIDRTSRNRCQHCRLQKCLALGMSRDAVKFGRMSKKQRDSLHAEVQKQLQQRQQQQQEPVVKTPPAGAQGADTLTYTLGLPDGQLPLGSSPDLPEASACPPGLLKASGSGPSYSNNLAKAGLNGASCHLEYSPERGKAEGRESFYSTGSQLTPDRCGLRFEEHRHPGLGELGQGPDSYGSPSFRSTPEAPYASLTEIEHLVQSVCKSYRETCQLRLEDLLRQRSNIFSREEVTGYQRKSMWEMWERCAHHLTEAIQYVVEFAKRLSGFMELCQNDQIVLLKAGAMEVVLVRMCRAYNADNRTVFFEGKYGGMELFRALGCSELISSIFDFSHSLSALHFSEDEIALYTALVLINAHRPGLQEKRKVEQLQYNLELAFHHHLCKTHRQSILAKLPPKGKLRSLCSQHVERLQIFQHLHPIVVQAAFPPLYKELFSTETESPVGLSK
How it was run: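 Activity is scored as increase in GAL4-UAS reporter mRNA over DMSO, detected by fluorescent RT-PCR and capillary electrophoresis in HepG2 cells transiently expressing a RORg-Gal4 chimera, 24 h after dosing.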

outcome, inactive:
O=C1CCCCCCCCCCCCCCO1, NCCNCCN, CCCCCC(CO)CCC (stereo not drawn)
